The source of these data is PubChem BioAssay (NCI).

About 79,000 compounds went through this panel and 15% of them were active in at least one assay; those are over-represented in the sample as a whole. A number with no mark means an inactive call. No stated cut-off is given here; in the data, active means growth inhibition above about 70%; inactive means the rest.

A short description of this assay: NCI Yeast Anticancer Drug Screen. Data for the cln2 rad14 strain (AID 165).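 Further: 0% = growth equal to vehicle treated cultures.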 The note with it: S. cerevisiae cln2 rad14 strain, at 50.0 µM, active compounds read high. The method, then: Growth inhibition of yeast strains with defined genetic alterations is measured as a screen for potential anti-cancer activity. Selected strains with alterations in DNA damage repair or cell cycle control were exposed to compounds and growth inhibition was measured relative to vehicle treated controls. The strain used in this assay is cln2 rad14
For the compound `COC(=O)c1nc(N)nc(C(=O)OC)c1C(=O)C(C)(C)C`, the growth inhibition is -23.6%.
`OCCNCN(CNCCO)c1nc(N(CNCCO)CNCCO)nc(N(CNCCO)CNCCO)n1`: the growth inhibition was -49.5%.
With `CC(C)c1ccc(N=Nc2ccc(N(C)C)cc2)cc1` the figure was -17.9%.
With `CCS(=O)CCC(N)C(=O)O` (stereo not given) the figure was -19.6%.
With `CC(=O)c1nc2ccccc2n1CC(=O)c1ccc([N+](=O)[O-])cc1` the figure was -8%; with `CC(O)C(C)(C)O` (stereo not given), -13.4%; with `CCOC(=O)COc1cc(C)c2ccc(=O)oc2c1`, 8.45%.
Consider `COc1nc(NC2OC(CO)C(O)C(O)C2O)c(/C=N/O)c(=O)n1C` (stereo not given), for which the growth inhibition was 6.8%.
With `Cc1ccc(N=Cc2ccc(C(N)=S)cc2)cc1` the figure was -17.4%; with `O=C(Nc1ccccc1)OC1C=CC2CCC1C2` (stereo not given), 12.8%.
As for `O=C(CCNC(=O)OCc1ccccc1)NC(Cc1ccccc1)C(=O)OCc1ccccc1` (stereo not given), the figure is -15.3%; as for `CCC(=O)c1ccc(OC(=O)Nc2ccc(Cl)cc2[N+](=O)[O-])cc1`, -0.75%; as for `C(=Nc1ccc2ccccc2c1)c1cccs1`, -12.1%.
With `COc1ccc(N=Nc2c(C)nn(C(=O)c3ccncc3)c2C)cc1` the figure was -1.2%; with `Cc1cccc(NC(=O)COc2c(C)cc(Cl)cc2Cl)c1`, 0.45%.
With `COc1ccc(C2SC(N)=Nc3c2c(C)nn3C(=O)c2ccccc2O)cc1` (stereo not given), the growth inhibition is 5.85%.
With `CCCCCCCCCCCCOC(=O)NCCCl` the figure was -224%; with `COc1ccc(OC)c(C(=O)CCCCCCCCC(=O)c2cc(OC)ccc2OC)c1`, 25.4%.
With `Nc1ccc(/C(=N\O)c2ccccc2)cc1` the figure was 0.8%.
With `Cc1ccc(C(=O)c2ccccc2Cc2cccc3ccccc23)c(C)c1` the figure was -13.7%.
Consider `CC1=NC(=O)C(C)(c2ccccc2)N1CCc1ccccc1` (stereo not given), for which the growth inhibition was -16.9%.
`Cc1cc(=O)oc2c(C)c(O)ccc12`: the growth inhibition was 13.7%.
For `CCCCCCCCCCCCCCC/C=C\C(=O)O`, the growth inhibition was 10.3%.
As for `CCOC(=O)CC(=O)C(=O)OCC`, the figure is -25.6%.
As for `Cn1c(=O)c2[nH]c(SCC(=O)O)nc2n(C)c1=O`, the figure is -21.4%; as for `CC1(C)CC(OP(=O)(c2ccccc2)c2ccccc2)CC(C)(C)N1O`, 3.1%.
As for `O=S(=O)(O)O.[NH-]CC1(C[NH-])CCCCC1.[Pt+2]`, the figure is -0.7%.
On to `N#C/C(N)=C(\C#N)NC=NCCO`, for which the growth inhibition is 18%.
As for `Cc1ccc(C(=O)/C=C/c2ccco2)cc1`, the figure is 33.5%; as for `CC(=O)n1cc(CC(C)O)c(=O)[nH]c1=O` (stereo not given), 4.85%.
As for `N#CCc1nc(-c2ccccc2)n[nH]1`, the figure is 5.6%; as for `N#Cc1cnsc1`, 3.55%.
As for `CC(=N/NC(=S)NCCN1CCCC1)/C(C)=N\NC(=S)NCCN1CCCC1`, the figure is 10.6%; as for `COc1ccc(C2=C(Cl)c3cc(OC)c(OC)cc3C2=O)cc1OC`, -18.9%; as for `N#C/C(=C\c1ccc(F)cc1)C(=O)O`, 4.2%.
As for `O=C(O)CNC1CCCC1`, the growth inhibition was -1.6%.
With `CCOc1c(N=Nc2ccccc2)c(C)nn1C(N)=S` the figure was -40.9%.
With `C/C(=C\c1ccc(F)cc1)C(=O)O` the figure was 11.2%; with `N#Cc1ncn(CCO)c1N`, 3.9%.
As for `OC1(Cl)c2cccc3cccc(c23)C1(O)Cl` (stereo not given), the growth inhibition is -9.45%.
